Screens: PubChem, Sanford-Burnham Center for Chemical Genomics
A selection: hits, their analogues and other compounds. The true share with any hit is near 2.9%.
A3G deaminase: APOBEC3G (human) deaminase inhibition; Q9HC16; recombinant A3G, ssDNA deamination FAM/TAMRA fluorescence; inhibition, % at 20 µM; actives 0.28% (n = 330,000);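 active = inhibition of at least 40% at 20 µM, with no more than 30% in the related APOBEC3A deaminase screen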;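 note: plate controls were DMSO wells with A3G for no effect and wells lacking A3G enzyme for full effect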
A3A deaminase: human APOBEC3A DNA deaminase inhibition. P31941. recombinant A3A, FAM/TAMRA ssDNA deamination fluorescence. inhibition, % at 20 µM. actives 0.41% (n = 330,000). AID 493011;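 active = at least 40% inhibition at 20 µM here, with at most 30% in a related deaminase screen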;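 note: plate controls were A3A with DMSO for no effect and wells lacking A3A enzyme for full effect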
Target sequence (P31941 whole entry, looked up): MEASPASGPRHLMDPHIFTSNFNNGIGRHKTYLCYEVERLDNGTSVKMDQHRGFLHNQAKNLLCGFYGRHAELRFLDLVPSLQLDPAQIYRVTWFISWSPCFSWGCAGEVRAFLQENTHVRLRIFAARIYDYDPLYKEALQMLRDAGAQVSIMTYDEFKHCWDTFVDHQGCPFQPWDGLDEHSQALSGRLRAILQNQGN
PfG6PD inh: PfG6PD (Plasmodium falciparum) enzyme inhibition; PfGluPho enzyme, NADPH resazurin-diaphorase fluorescence; actives 0.78% (n = 350,000); inhibition, % at 20 µM;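 active = inhibition reaching at least a set limit at 20 µM in the primary screen, cut at about 59% in these data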;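 note: 0% = DMSO wells with substrate and 100% = DMSO wells lacking glucose-6-phosphate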
NadD inh: inhibitors of Staphylococcus aureus NadD; purified NadD enzyme, colorimetric absorbance read-out; inhibition, % at 20 µM; actives 0.78% (n = 360,000); AID 602399; in the data active = inhibition above about 26%
H9c2 TAG inh: triacylglycerol accumulation inhibition. actives 0.66% (n = 230,000). inhibition, % at 12.5 µM. H9c2 cells, Nile Red lipid (TAG) fluorescence; cells loaded with 200 µM oleic acid;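 active = pattern-corrected inhibition of lipid staining of at least 50% with the nuclear-stain viability signal not falling by more than 50%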;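 note: 0% = DMSO wells and 100% = triacsin C control wells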
H9c2 protect: protects H9c2 cardiomyocytes from peroxide injury | H2O2 injury protection, ATPLite, 2 h | protection from H2O2 cell death, % at 20 µM | actives 0.63% (n = 360,000) | AID 588492;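 active = compounds giving at least 50% protection of heart cells from peroxide-induced death in the single-dose screen, raw or plate-pattern-corrected value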;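 note: 0% = DMSO wells with peroxide and 100% = DMSO wells without peroxide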
APOBEC3A confirm: confirmation of human APOBEC3A DNA deaminase inhibitors; shares compounds with A3A deaminase; recombinant A3A, ssDNA deaminase UDG fluorescence assay; inhibition, % at 20 µM; actives 63% (n = 1,400);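 active = inhibition reaching a set limit, 80% of the first screen's cutoff, at 20 µM in any replicate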;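 note: plate controls were DMSO wells with A3A for no effect and wells lacking A3A enzyme for full effect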
UDG ctr A3A: counter-screen for APOBEC3A inhibitors: UDG; inhibition, % at 20 µM; UDG counterscreen, FAM/TAMRA uracil oligo fluorescence; shares compounds with A3A deaminase; 1,000 tested, under 10 active; call rule not given here
Starred values were filed as active, the others as inactive.

CCC(C)Sc1cccc(-c2nc3ccc(C)cn3c2NCc2ccccc2)c1 (stereo not drawn) was read as A3G deaminase -3.2, A3A deaminase 2.3, PfG6PD inh 43.6, NadD inh 8.9, H9c2 TAG inh 3.5 and H9c2 protect -10.4.
N/C(=N\OC(=O)Cc1ccc([N+](=O)[O-])cc1)c1ccc([N+](=O)[O-])cc1 was read as A3G deaminase -6.9, A3A deaminase 53.4*, PfG6PD inh -8.9, NadD inh -7.6, H9c2 protect -8.9, APOBEC3A confirm -3.7 and UDG ctr A3A -1.7.
`COC(=O)CCC(=O)OC1(C)C(=O)C2=CN(CCCCO)C(c3ccc(OC)cc3)=CC2=C(Br)C1=O` (stereo not drawn) gave A3G deaminase -8.6 and A3A deaminase 4.5.
`CC(C)(C)C1CCC(OC(=O)C[N+]2(C)CCCCC2)CC1` (stereo not drawn) gave A3G deaminase 11.4, A3A deaminase 89.8*, PfG6PD inh 7.6, NadD inh -1.8, H9c2 TAG inh -26.9, H9c2 protect -0.8, APOBEC3A confirm 84.5* and UDG ctr A3A 1.1.
`CC(C)CC1CCCCC1OC(=O)C[N+]1(C)CCCCC1` (stereo not drawn) gave A3G deaminase 20.0, A3A deaminase 81.4*, PfG6PD inh -5.8, NadD inh -1.4, H9c2 TAG inh -15.7, H9c2 protect -3.1, APOBEC3A confirm 74.7* and UDG ctr A3A -3.2.
Screening COC(=O)CCC(=O)OC1(C)C(=O)C2=COC(c3ccc(OC)cc3)=CC2=C(Br)C1=O (stereo not drawn) returned A3G deaminase 11.6, A3A deaminase 45.7*, PfG6PD inh 7.6 and APOBEC3A confirm 28.9.
Screening N=C1/C(=C/c2ccco2)C(=O)N=C2SC(CC(=O)N3CCCC3)=NN12 returned A3G deaminase 27.3, A3A deaminase 51.4*, PfG6PD inh 0.3, NadD inh 0.0, H9c2 protect 3.7, APOBEC3A confirm 42.3* and UDG ctr A3A 1.2.
`O=C(O)c1cccc(Nc2nc(-c3cc4ccccc4oc3=O)cs2)c1` gave A3G deaminase -4.6, A3A deaminase -5.3, PfG6PD inh 6.0, NadD inh -4.4, H9c2 TAG inh 9.2 and H9c2 protect -2.5.
`Cc1cc(C(=O)N2CCN(c3ccc([N+](=O)[O-])cc3)CC2)n[nH]1` gave A3G deaminase -1.2, A3A deaminase 0.6, PfG6PD inh 5.2, NadD inh -2.2 and H9c2 protect -2.0.
`N=c1c(S(=O)(=O)c2ccccc2)cc2c(=O)n3ccccc3nc2n1C1CCCC1` gave A3G deaminase -4.1, A3A deaminase 0.3, PfG6PD inh 1.0, NadD inh 22.7 and H9c2 protect -4.1.
Screening COc1ccc(S(=O)(=O)Nc2ccccc2C(=O)Nc2nc(-c3ccc(F)cc3)cs2)cc1OC returned A3G deaminase -9.3, A3A deaminase -4.2, PfG6PD inh -19.7, NadD inh 1.9 and H9c2 protect -27.5.
Screening Cc1nn(-c2ccccc2)c(C)c1/C=N/NC(=O)c1cc(C2CC2)[nH]n1 returned A3G deaminase -3.4, A3A deaminase -3.1, PfG6PD inh -2.6, NadD inh 2.9, H9c2 TAG inh -15.6 and H9c2 protect 60.5*.
Screening O=C(Nc1ccc(NC(=O)C2CC2)cn1)c1ccccc1Cl returned A3G deaminase -1.7, A3A deaminase 43.1*, PfG6PD inh -1.4, NadD inh 0.6, H9c2 TAG inh -8.6, H9c2 protect 0.2, APOBEC3A confirm -5.8 and UDG ctr A3A -0.7.
`COC(C[C@H]1O[C@H]1[C@@H](O)[C@@H](C)OCc1ccccc1)OC` gave A3G deaminase 1.6, A3A deaminase 1.4, PfG6PD inh -0.5, NadD inh -3.9, H9c2 TAG inh 11.5 and H9c2 protect -0.7.
